TEAD-YAP block – TEAD-YAP interaction inhibition. HEK-TIYL cells, TEAD-Gal4/YAP UAS-luciferase luminescence. inhibition, % at 9.12 µM. 640,000 compounds, 1.4% hits. AID 1259422; in the data active = inhibition above about 32%;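 note: 0% = median of test compound wells and 100% = reference inhibitor wells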
FBW7 act – activators of human E3 ligase FBW7; Q969H0; AlphaScreen FBW7–phospho-cyclin E peptide binding, activator screen; normalized activity (activation), % at 26.1 µM; 650,000 compounds, 0.13% hits; AID 1259310; in the data active = normalized activity above about 1.9%;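 note: purified mutant Fbw7 with reduced substrate affinity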
Target sequence (Q969H0 whole entry, looked up): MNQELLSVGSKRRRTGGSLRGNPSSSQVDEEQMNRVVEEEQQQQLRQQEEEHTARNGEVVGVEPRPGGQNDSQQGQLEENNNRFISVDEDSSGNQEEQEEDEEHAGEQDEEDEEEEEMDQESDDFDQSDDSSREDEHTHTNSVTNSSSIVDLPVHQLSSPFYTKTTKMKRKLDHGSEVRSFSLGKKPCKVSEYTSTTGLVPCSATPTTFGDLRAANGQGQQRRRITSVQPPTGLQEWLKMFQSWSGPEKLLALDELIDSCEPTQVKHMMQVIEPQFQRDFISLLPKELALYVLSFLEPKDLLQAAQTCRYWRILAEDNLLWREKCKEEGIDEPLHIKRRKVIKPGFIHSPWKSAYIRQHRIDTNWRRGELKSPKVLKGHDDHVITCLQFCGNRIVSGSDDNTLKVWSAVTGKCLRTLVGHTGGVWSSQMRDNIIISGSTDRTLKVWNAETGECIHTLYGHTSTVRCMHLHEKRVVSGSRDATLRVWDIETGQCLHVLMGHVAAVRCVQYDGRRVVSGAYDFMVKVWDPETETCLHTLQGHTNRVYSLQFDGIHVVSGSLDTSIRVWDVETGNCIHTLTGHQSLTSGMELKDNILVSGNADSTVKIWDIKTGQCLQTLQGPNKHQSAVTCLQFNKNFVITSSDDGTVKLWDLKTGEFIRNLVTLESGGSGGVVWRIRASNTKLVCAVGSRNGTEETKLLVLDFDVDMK
GPR151 ag – human GPR151 activation; 650,000 compounds, 1% hits; PathHunter beta-arrestin GPR151 cells, luminescence; Q8TDV0; activation, % at 11.2 µM; in the data active = activation above about 4.9%;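 note: 0% = median of compound wells and 100% = cells with positive control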
MITF inh – human MITF inhibition, primary screen; AID 1259374; O75030; 650,000 compounds, 0.91% hits; AlphaScreen MITF homodimerization, bead proximity signal; inhibition, % at 2.6 µM; in the data active = inhibition above about 50%;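 note: 0% = vehicle wells with protein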
GPR151 conf act – confirmation of human GPR151 activators; GPR151 PathHunter beta-arrestin cells, luminescence, 90 min; % of EA-reagent control over plate median; 6,700 tested, under 10 active; shares compounds with GPR151 ag; activation, % at 11.2 µM; AID 1508609;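 active = mean percent activation across replicates above the confirmation screen cutoff of 4.91%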
GPR119 ag – activates human GPR119 in a GPR151 counter-screen; shares compounds with GPR151 ag; GPR119 PathHunter beta-arrestin cells, luminescence, 90 min; 0 = compound-well median, 100 = enzyme-acceptor control; activation, % at 11.2 µM; 6,700 compounds, 0.3% hits; AID 1508611;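 active = mean percent activation in the counterscreen above 29.09%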;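 note: counterscreen on off-target GPR119 to flag nonselective hits from the GPR151 activator screen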
An asterisk follows results filed as active; / = no result given. Compounds with a hit are over-represented: about 3.4% of the library has one in this group of screens.

SMILES	TEAD-YAP block	FBW7 act	GPR151 ag	MITF inh	GPR151 conf act	GPR119 ag
COc1ccccc1C(=O)COC(=O)C1(C)CC1(Cl)Cl (centres undefined)	-30.6	0.1	7.6*	-2.2	2.4	12.6
Cc1cc2nnc(SCC(=O)Nc3sc4c(c3C#N)CCC(C)C4)n2c2ccccc12 (centres undefined)	3.3	0.2	5.3*	22.0	0.4	3.5
Cc1nc2c(C(=O)O)c[nH]n2c(=O)c1Cc1ccc(Cl)cc1	7.1	0.1	0.0	-8.5	/	/
Cc1ccnc(SCc2cc(=O)c(OC(=O)c3cc(Cl)ccc3Cl)co2)n1	7.5	-0.5	-1.3	9.4	/	/
Cc1ncoc1C(=O)N1CCC(C(=O)Nc2cccc(-c3ccco3)c2)CC1	1.9	0.0	2.5	13.0	/	/
CCOc1ccc(C2=C/C(=C\c3cccs3)C(=O)O2)cc1	-18.3	-0.1	0.3	-0.6	/	/
Cc1cccc(C(=O)Nc2ccccc2OCC(F)(F)C(F)F)c1	-19.3	-0.1	-0.5	7.5	/	/
Cc1cccc(CC(Cc2nc3ccccc3[nH]2)c2nc3ccccc3[nH]2)c1 (centres undefined)	11.6	-0.2	5.6*	6.0	-0.3	-11.1
O=C(CCN1C(=O)C2CCCCC2C1=O)NNc1c(F)c(F)cc(F)c1F (centres undefined)	5.8	-0.1	5.4*	-10.3	-0.2	1.1
Cc1nn(-c2ccccc2)c(Cl)c1CNCCCOC(C)C	-2.5	-0.1	-0.6	33.8	/	/
O=C(NCCCO)C(=O)NCC1OCCCN1S(=O)(=O)c1ccc(Cl)cc1 (centres undefined)	-9.3	-0.2	9.5*	-3.3	0.0	-5.9
Cc1ccc(CN2CCNC(=O)C2CC(=O)N2CCN(Cc3csc(C)n3)CC2)o1 (centres undefined)	1.8	-0.1	5.1*	-4.4	0.3	1.6
Nc1nc(-c2cccnc2)nn1C(=O)c1ccc(Cl)cc1	-10.8	0.5	-1.1	4.4	/	/
COC(=O)c1cc(NS(=O)(=O)c2ccc3[nH]c(=O)c(=O)[nH]c3c2)cc(C(=O)OC)c1	8.8	0.1	0.5	-6.7	/	/
COc1cc(C(=O)n2nc(N)c3cc4ccc(C)cc4nc32)cc(OC)c1OC	41.0*	-0.1	7.8*	1.9	1.4	11.0
CC(C)c1nnc(SCC(=O)NC(c2ccccc2)c2ccccc2)n1N	-7.8	0.0	6.3*	-0.2	0.4	-7.3
COc1ccc(NC2=C(C(C)=O)C(c3ccc(OC)cc3)C(C(C)=O)C(C)(O)C2)cc1 (centres undefined)	4.0	0.1	0.4	9.3	/	/
O=C(N/N=C/c1ccncc1)c1cc(-c2ccc(Br)cc2)n[nH]1	-10.2	0.0	5.8*	7.1	0.1	-2.3
COC(=O)c1cc(OC)c(OC)cc1NC(=S)N1CCCC1	6.9	-0.1	2.4	2.6	/	/
CCOC(=O)C1C(=O)CC(C)(O)C(C(=O)OCC)C1c1ccc(C)cc1 (centres undefined)	12.6	-0.2	-0.2	8.4	/	/
O=C(/C=C/c1ccco1)Nc1ccc(S(=O)(=O)N2CCCCC2)cc1	4.6	0.0	13.3*	-12.7	-1.1	-7.9
COc1ccc(-c2cc3ccc(O)cc3oc2=O)cc1OC	-7.0	1.0	-12.6	8.8	/	/
O=C(OCCN1CCOCC1)c1cccc(Br)c1	-28.5	0.3	8.3*	-2.9	-1.2	-11.5
O=[N+]([O-])c1cccc(-n2cnnn2)c1	2.8	0.0	1.3	1.3	/	/
CCN1C(=O)CC(Nc2ccc(N(C)C)cc2)C1=O (centres undefined)	5.6	0.0	-0.2	25.0	/	/
SMILES	TEAD-YAP block	FBW7 act	GPR151 ag	MITF inh	GPR151 conf act	GPR119 ag
CCOc1cc(/C=C2/SC(=Nc3ccc(OC)cc3)NC2=O)ccc1OCc1ccccc1C#N	5.5	0.2	0.7	3.2	/	/
CCNC(=O)C(Cc1ccc([N+](=O)[O-])cc1)NC(=O)OCc1ccccc1 (centres undefined)	-10.8	0.0	5.6*	-1.9	0.3	6.5
COC(=O)c1ccc(/C=N/Nc2ccccc2[N+](=O)[O-])cc1	-28.7	-0.1	4.9*	-2.4	-0.5	-7.2
COc1ccc2c(CNCc3ccc(F)cc3)c(C(=O)O)n(Cc3ccc(C)cc3)c2c1	5.9	-0.1	7.8*	1.0	0.5	2.1
O=C1N[C@@H](CC2CCCCC2)C(=O)N2CCN(C(=O)c3cc(F)c(F)cc3F)C[C@H]12	1.9	0.2	0.1	4.7	/	/
Cc1ccsc1/C=C1\SC(=N)N(c2ccc(F)cc2)C1=O	-14.0	-0.2	22.6*	-8.4	-0.1	-3.8
O=C(NCc1ccco1)/C(=C/c1ccccc1)NC(=O)c1cccc(Br)c1	7.9	-0.1	5.2*	-4.7	-0.7	-10.4
CCCN(C(=O)c1cccc(N)c1)c1c(C)n(C)n(-c2ccccc2)c1=O	7.1	-0.1	5.5*	15.8	0.5	10.9
CCC(=O)Nc1ccc(NC(=O)CSc2nc3c(c(=O)n(C)c(=O)n3C)n2C)cc1	14.3	0.4	15.0*	15.0	2.2	10.0
CS(=O)(=O)c1cnc(-c2ccncc2)nc1-c1ccc(C(F)(F)F)cc1	-4.8	0.4	-2.1	8.2	/	/
CC(C)n1cnc2c(NCCc3ccc(O)cc3)nc(-c3ccc(C(=O)NC4CC4)cc3)nc21	24.8	0.6	-1.3	13.5	/	/
COc1cccc(-n2c(CCN3C(=O)c4ccccc4C3=O)nc3ccccc3c2=O)c1	-3.2	0.0	5.4*	3.7	0.5	8.6
CCOc1ccc(/C(O)=C2/C(=O)C(=O)N(CCN(CC)CC)C2c2ccc(OC)c(OC)c2)cc1C (centres undefined)	-9.5	-0.1	6.6*	-0.4	0.1	-4.6
N/C(=N\OC(=O)COc1ccc(Cl)cc1Br)c1ccccn1	23.0	-0.1	-2.7	-11.3	/	/
C/C(N)=C(/C#N)C(=O)COC(=O)c1ccc(COc2ccc3c(C)cc(=O)oc3c2)cc1	5.6	0.1	5.3*	6.7	-0.1	-0.5
Cc1ccc(-c2csc(NC(=O)c3ccc(S(=O)(=O)N4CCCC4)cc3)n2)o1	8.4	-0.2	3.3	-8.7	/	/
COc1ccc(-n2nc3c(c2NC(=O)c2ccc(C)cc2)CS(=O)(=O)C3)cc1	6.5	0.1	5.4*	-2.4	0.6	4.3
O=C(Nn1c(-c2ccccc2F)nc2ccccc2c1=O)c1cc(Br)ccc1Cl	-5.4	1.0	0.7	21.2	/	/
Cc1ccc2nc(C)c3c(c2c1)OC(CBr)C3 (centres undefined)	11.0	0.0	0.9	-7.1	/	/
CCOC(=O)c1c(C)n(-c2ccc(C)c(C)c2)c2ccc(OC(=O)c3ccccc3)cc12	3.5	0.0	0.9	7.0	/	/
CC(=O)Nc1nc(-c2ccc3c(c2)CCO3)cs1	-57.5	-0.1	-1.8	4.8	/	/
CC(C)NCCOCCOc1cccc(Cl)c1	5.5	0.0	8.4*	41.5	-0.8	-13.0
CCOC(=O)c1ccc2c(c1)sc(=NC(=O)C(C)(C)C)n2C	61.1*	0.0	6.5*	-16.2	0.0	0.2
COc1ccc(-c2nc(NC3CCN(Cc4ccccc4)CC3)c3ncn(C(C)C)c3n2)cn1	19.0	0.3	-0.8	-0.5	/	/
Cc1ccc(S(=O)(=O)Nc2c(C)cc(O)c(S(=O)(=O)c3ccc(C)cc3)c2C)cc1	3.3	0.5	-1.2	3.5	/	/

Compound activity (PubChem)
